# From PubChem BioAssay
# This is a sample that favours compounds with a hit; in the whole collection about 4.5% have one here.
# ALR H2O2 inh – blocks human ALR sulfhydryl oxidase activity. P55789. purified ALR, DTT oxidation, H2O2 HRP-luminol luminescence. inhibition, % (no concentration beside the values). hit rate 3.8% among 290,000;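 active = mean replicate inhibition above about 79%, with every replicate also reaching it, limit read from the data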
# Target sequence (P55789 whole entry, looked up): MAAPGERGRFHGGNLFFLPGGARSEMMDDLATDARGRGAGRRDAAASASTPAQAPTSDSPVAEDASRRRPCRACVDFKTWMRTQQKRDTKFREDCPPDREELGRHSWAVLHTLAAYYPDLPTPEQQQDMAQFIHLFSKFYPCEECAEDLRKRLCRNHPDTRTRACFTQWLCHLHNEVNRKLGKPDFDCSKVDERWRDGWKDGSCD
# Efflux pump mplx – blocks antifungal efflux pumps in multiplex yeast assay; S. cerevisiae Candida pump triplex, Nile Red efflux; inhibition, % at 10 µM; hit rate 0.44% among 330,000;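 active = plate passing quality check with inhibition over a set limit, or well fluorescence over plate mean plus 4 SD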;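 note: Nile Red retained in pooled yeast measured as flow cytometry median fluorescence; 0% = buffer negative control and 100% = Enniatin B positive control; higher means more Nile Red kept so more efflux inhibition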
# Rce1 inhib – yeast Ras-converting enzyme inhibition. calls only. hit rate 0.27% among 290,000. Q03530. yeast membranes, quenched prenylated peptide cleavage fluorescence;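 active = fall in fluorescence gain of 50% or more versus controls, with final raw signal at or below 3038400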;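 note: plate controls were neutral control wells for no effect and wells lacking membranes for full effect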
# Rtt109 HAT inh – C. albicans Rtt109 histone acetyltransferase inhibition. inhibition, % at 34.9 µM. Q5AAJ8. hit rate 0.16% among 330,000. purified Rtt109/Vps75, ThioGlo CoA-SH fluorescence, 4 h;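 active = inhibition of at least 50% in every replicate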
# GRK2 aptamer HTS – inhibitors of human GRK2 displacing RNA aptamer; AID 488847; P25098; bead flow cytometry, FAM-aptamer displacement from GRK2; inhibition of aptamer binding, % at 10 µM; hit rate 0.59% among 330,000;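 active = inhibition of aptamer binding above 40%, roughly 3 SD of noise, on plates passing a quality check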;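 note: median bead fluorescence of bound FAM aptamer so fluorescent compounds give negative values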
# HDAC3 inhib – inhibitors of human histone deacetylase 3; O15379; hit rate 0.15% among 320,000; recombinant HDAC3, fluorogenic peptide/trypsin coupled, fluorescence; inhibition, % at 8.3 µM; in the data active = inhibition above about 26%, passing the limit was not always enough
# Target sequence (O15379 whole entry, looked up): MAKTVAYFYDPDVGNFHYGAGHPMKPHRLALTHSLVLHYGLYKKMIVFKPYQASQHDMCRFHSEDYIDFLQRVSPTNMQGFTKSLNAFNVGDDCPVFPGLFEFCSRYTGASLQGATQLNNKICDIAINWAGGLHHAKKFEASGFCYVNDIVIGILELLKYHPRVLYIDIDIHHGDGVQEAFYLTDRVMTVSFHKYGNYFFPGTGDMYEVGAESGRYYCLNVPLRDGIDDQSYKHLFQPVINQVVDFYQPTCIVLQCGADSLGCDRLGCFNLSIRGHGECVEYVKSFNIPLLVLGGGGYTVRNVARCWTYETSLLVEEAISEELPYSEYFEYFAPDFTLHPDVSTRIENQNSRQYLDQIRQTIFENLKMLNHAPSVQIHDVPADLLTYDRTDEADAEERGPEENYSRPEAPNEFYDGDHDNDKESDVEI
# * = called active by the depositor; i = inactive; ? = inconclusive; nt = no result given; + = active, no number.
SMILES,ALR H2O2 inh,Efflux pump mplx,Rce1 inhib,Rtt109 HAT inh,GRK2 aptamer HTS,HDAC3 inhib
Clc1cnc(N/N=C/c2cccs2)c(Cl)c1,86.1*,0.0,i,8.8,0.0,5.1
CC1(C)SC(=S)N(/N=C/c2ccc(O)cc2)C1N(O)C(=O)Nc1ccc([N+](=O)[O-])cc1 (stereo not drawn),80.6*,0.2,i,-0.6,16.0,19.9
CSc1ccccc1C(=O)NCc1ccccc1C,2.0,0.0,i,-10.1,1.0,-0.8
Cc1cc(-c2ccccc2)c2c(=O)n(-c3ccccc3)[nH]c2n1,99.4*,-0.1,i,-1.8,1.0,4.2
CCOc1ccc(-c2nc(CSCC(=O)NCCN3CCOCC3)c(C)o2)cc1,99.2*,0.1,i,1.2,1.0,-3.6
CC(=O)Nc1ccc(S(=O)(=O)N2CCC(c3nc4c(nnn4Cc4ccccc4Cl)c(=O)[nH]3)CC2)cc1,2.6,-0.1,i,9.8,3.0,5.5
O=C(Cn1[nH]c(=O)c2ccccc2c1=O)NCCN1C(=O)S/C(=C\c2ccccc2)C1=O,-3.6,0.0,nt,9.0,5.0,-1.8
CCSc1ncc(/C=N/Nc2ccccc2)n1C,98.6*,0.0,i,-2.4,2.0,13.4
CCc1ccc(Nc2n[n+](-c3ccccc3)c(-c3c(Cl)cccc3Cl)s2)cc1,-6.9,0.0,i,12.0,0.0,0.5
NC(=O)c1sc(-c2ccsc2)cc1NS(=O)(=O)c1ccc(C(F)(F)F)cc1,-0.3,0.1,i,nt,1.0,-1.9
N#CC1=C(N)Oc2n[nH]c(-c3cccs3)c2C1c1ccco1 (stereo not drawn),75.0*,0.1,i,2.9,0.0,-5.9
CCCCC(c1nnnn1CC1CCCO1)N1CCN(Cc2ccccc2)CC1 (stereo not drawn),1.0,0.1,i,11.8,1.0,-4.8
O=C(NC1CCCC1)c1cc2nc(-c3ccccc3)cc(-c3ccccc3)n2n1,-5.5,0.1,i,13.0,23.0,-6.5
Cc1cc(C=O)c(C)n1-c1cccc(C(=O)O)c1,-4.4,-0.1,i,-0.4,15.0,4.5
O=c1cc2c(=O)oc3cc(O)c(O)oc3c2c(O)c1O,nt,nt,i,-0.6,nt,nt
O=C(COc1ccc2ccccc2c1)Nc1cccc(C(=O)Nc2ccccc2C(=O)O)c1,nt,-0.1,i,3.8,10.0,-8.1
CN(C)CCNCCCNc1c2ccccc2nc2cccc([N+](=O)[O-])c12,nt,nt,nt,-1.8,nt,nt
NS(=O)(=O)c1cccc(NC(=O)CSc2n[nH]c(-c3ccccc3Br)n2)c1,nt,nt,nt,5.9,nt,nt
Cc1ccc(NC(=O)CSc2ncc3ccccn23)cc1C,98.8*,0.0,nt,-6.5,0.0,-1.1
O=S(=O)(NCCc1ccccc1)c1ccc(Br)cc1,-4.7,0.0,i,-3.1,3.0,1.9
O=C(c1cc(O)c(O)c([N+](=O)[O-])c1)c1ccccc1F,97.5*,0.0,nt,2.9,1.0,-4.1
COc1ccc(N=C2c3ccccc3-c3ccc([N+](=O)[O-])cc32)cc1,nt,nt,nt,8.2,nt,nt
COc1ccccc1/C=C/C(=O)NCC(=O)N/N=C/c1ccccc1,-5.5,-0.1,i,nt,0.0,-0.8
COc1ccc(NC(=O)CN(C)C(=O)c2oc3c(ccc4ccccc43)c2C)cc1,-9.8,-0.2,nt,4.4,2.0,7.7
CCOC(=O)c1[nH]c(C)c(C(=O)N2CCN(c3ccccc3)CC2)c1C,98.4*,0.0,i,18.2,2.0,-10.7
SMILES,ALR H2O2 inh,Efflux pump mplx,Rce1 inhib,Rtt109 HAT inh,GRK2 aptamer HTS,HDAC3 inhib
COc1ccc(Cn2ccnc2)cc1Br,5.4,0.1,i,-3.8,0.0,1.1
COc1ccc(C2(C#N)CCC(=O)N2c2ccccc2)cc1 (stereo not drawn),-10.1,0.0,i,0.0,nt,0.5
COc1ccc(-c2nc(CS(=O)CC(=O)NCc3ccco3)c(C)o2)cc1OC (stereo not drawn),98.5*,0.0,i,5.7,0.0,nt
O=C(Nc1cc(-c2ccccc2)nn1C1CCCCC1)c1ccc(Cl)cc1,-3.6,-0.3,nt,2.8,3.0,6.8
CN(C)c1ccc(-c2nc3cc(N)ccc3o2)cc1,98.7*,-0.2,i,0.3,0.0,-12.7
Oc1cccc2cnccc12,99.0*,0.0,i,5.7,3.0,-4.7
Cc1cccc(-c2nc(CS(=O)CC(=O)NCc3ccco3)c(C)o2)c1 (stereo not drawn),98.6*,0.0,i,0.6,2.0,-2.6
Cc1oc(-c2ccccc2Cl)nc1CS(=O)CC(=O)NCc1ccc2c(c1)OCO2 (stereo not drawn),82.0*,-0.1,i,7.7,5.0,3.5
Cc1cc(NS(=O)(=O)c2ccccc2)c([N+](=O)[O-])cc1C,-39.7,0.0,+,-0.6,0.0,-0.7
CCOC(=O)CC/C(C)=N\N=C1\SC(CC(=O)O)C(=O)N1c1ccccc1 (stereo not drawn),0.6,-0.1,i,-20.0,0.0,-2.1
Cc1ccc(CNc2ccc3c(c2)nc(C)n3C)cc1,nt,-0.1,i,0.6,1.0,-0.7
COc1cc(/C=N/n2c(COc3ccccc3)n[nH]c2=S)cc(Br)c1O,97.0*,-0.2,i,15.4,0.0,6.3
Cc1ccc(CN2CCN(Cc3cn[nH]c3-c3cccc(F)c3)CC2CCO)o1 (stereo not drawn),-15.6,-0.2,i,-2.1,0.0,9.0
COc1cccc(CN(CC(=O)NCc2ccccc2)C(=O)c2csnn2)c1,-1.3,0.0,i,-5.2,0.0,?
Cc1ccccc1N=CC=C1OC(C)(C)C(C)(C)O1,nt,0.0,i,-7.8,54.0*,nt
Cc1ccc(/C(O)=C/c2nc3ccccc3oc2=O)cc1,-1.2,0.0,i,nt,0.0,-0.6
Cn1c(-c2sc3ccccc3c2Cl)n[nH]c1=S,96.6*,-0.1,i,-4.0,1.0,0.4
O=C(CCOc1ccccc1)NNC(=O)c1ccccc1,15.1,0.1,nt,2.3,10.0,-7.1
CCN1/C(=C/c2ccc3cc(C)ccc3[n+]2CC)Sc2cc(C)c(C)cc21,nt,nt,nt,96.0*,nt,nt
CCOc1ccc(NC(=O)COC(=O)c2cc(C)oc2C)cc1,-2.4,-0.4,nt,9.4,0.0,-6.6
Cc1c(C(=O)OC(C)C)sc(NC(=O)c2cnccn2)c1C(=O)OC(C)C,nt,nt,nt,2.2,nt,nt
Nc1cc(=O)[nH]n1C1CCN(c2ccccc2)CC1,93.7*,0.0,i,3.7,0.0,3.6
COC(=O)/C=c1\[nH]c2nnc(C)n2c1=O,-8.4,0.0,+,2.6,1.0,-11.5
O=C(Cn1nc(CNc2ccc(Cl)cc2)[n+]2c1CCCCC2)c1ccc(Br)cc1,nt,1.3,i,13.4,0.0,nt
COCCn1c(=NC(=O)CSCC(=O)Nc2cc(C)on2)sc2cc(C(=O)OC)ccc21,91.5*,-0.1,nt,nt,0.0,-1.2
NC(=O)Cn1c(=O)n(CCC(=O)NCCSCc2ccccc2)c(=O)c2ccccc21,0.5,0.0,i,0.4,1.0,5.8
